Measured values reported in PubChem BioAssay AID1159580 (chemical genetic matrix, 2015).
Screen size: about 5,500 compounds; about 2,000 (36%) were called active. Inconclusive results (about 18%) are left out. Rule as the data show it: active = normalized growth mostly below about 0.91 (no sharp cut-off); inconclusive = no clear call, values can overlap the other calls; inactive = mostly above about 0.92. The list shows a part of the results.

Assay: chemical genetic growth profiling, strain panel (AID 1159580);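 also: tested at 20 µM; growth read once vehicle control cultures reached saturation at 30 °C; 1 = growth at the plate median or of vehicle wells; lower values mean less growth of the strain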
Conditions: growth OD

Measured: normalized growth

OC1C(O)C(O)C(O)C(O)C1O (stereo not given)
inactive: S. cerevisiae deletion strains, locus YJR075W, strain HOC1, stronger effect = lower value 1 | S. cerevisiae deletion strains, locus YKL009W, strain mrt4, stronger effect = lower value 0.953 | S. cerevisiae deletion strains, locus YKL068W, stronger effect = lower value 0.973 | S. cerevisiae deletion strains, locus YKL085W, strain MDH1 (second series), stronger effect = lower value 0.97 | S. cerevisiae deletion strains, locus YKL085W, strain MDH1, stronger effect = lower value 0.97 | S. cerevisiae deletion strains, locus YKL160W, strain elf1, stronger effect = lower value 1 | S. cerevisiae deletion strains, locus YKL190W, strain CNB1, stronger effect = lower value 0.99 | S. cerevisiae deletion strains, locus YKR001C, strain vps1, stronger effect = lower value 0.982 | S. cerevisiae deletion strains, locus YKR026C, strain gcn3, stronger effect = lower value 0.997 | S. cerevisiae deletion strains, locus YKR091W, strain srl3, stronger effect = lower value 0.999 | S. cerevisiae deletion strains, locus YLL001W, strain dnm1, stronger effect = lower value 0.997 | S. cerevisiae deletion strains, locus YLL026W, stronger effect = lower value 1 | S. cerevisiae deletion strains, locus YLL041C, strain sdh2, stronger effect = lower value 0.996 | S. cerevisiae deletion strains, locus YLR027C, strain aat2, stronger effect = lower value 1 | S. cerevisiae deletion strains, locus YLR039C, strain RIC1, stronger effect = lower value 0.966 | S. cerevisiae deletion strains, locus YLR058C, strain SHM2, stronger effect = lower value 0.982 | S. cerevisiae deletion strains, locus YLR102C, strain apc9, stronger effect = lower value 0.994 | S. cerevisiae deletion strains, locus YLR113W, strain HOG1, stronger effect = lower value 0.964 | S. cerevisiae deletion strains, locus YLR221C, strain rsa3, stronger effect = lower value 1 | S. cerevisiae deletion strains, locus YLR258W, strain gsy2, stronger effect = lower value 0.998 | S. cerevisiae deletion strains, locus YLR262C, strain YPT6 (second series), stronger effect = lower value 1 | S. cerevisiae deletion strains, locus YLR262C, strain YPT6, stronger effect = lower value 0.962 | S. cerevisiae deletion strains, locus YLR268W, strain sec22, stronger effect = lower value 0.996 | S. cerevisiae deletion strains, locus YLR320W, strain mms22, stronger effect = lower value 0.998 | S. cerevisiae deletion strains, locus YLR330W, strain CHS5, stronger effect = lower value 0.995 | S. cerevisiae deletion strains, locus YLR342W, strain FKS1 (second series), stronger effect = lower value 1.04 | S. cerevisiae deletion strains, locus YLR342W, strain FKS1, stronger effect = lower value 0.995 | S. cerevisiae deletion strains, locus YLR357W, strain rsc2, stronger effect = lower value 0.988 | S. cerevisiae deletion strains, locus YLR370C, strain arc18, stronger effect = lower value 1 | S. cerevisiae deletion strains, locus YLR371W, strain rom2, stronger effect = lower value 0.976 | S. cerevisiae deletion strains, locus YLR384C, strain iki3, stronger effect = lower value 0.998 | S. cerevisiae deletion strains, locus YLR418C, strain cdc73, stronger effect = lower value 0.979 | S. cerevisiae deletion strains, locus YML016C, strain PPZ1, stronger effect = lower value 0.996 | S. cerevisiae deletion strains, locus YML032C, strain rad52, stronger effect = lower value 0.981 | S. cerevisiae deletion strains, locus YML120C, strain ndi1, stronger effect = lower value 1.01 | S. cerevisiae deletion strains, locus YML124C, strain tub3, stronger effect = lower value 0.985 | S. cerevisiae deletion strains, locus YMR058W, strain fet3, stronger effect = lower value 1 | S. cerevisiae deletion strains, locus YMR078C, strain ctf18, stronger effect = lower value 0.982 | S. cerevisiae deletion strains, locus YMR125W, strain sto1, stronger effect = lower value 0.991 | S. cerevisiae deletion strains, locus YMR129W, stronger effect = lower value 0.997 | S. cerevisiae deletion strains, locus YMR205C, strain PFK2, stronger effect = lower value 0.996 | S. cerevisiae deletion strains, locus YMR223W, strain ubp8, stronger effect = lower value 1.02 | S. cerevisiae deletion strains, locus YMR231W, strain pep5, stronger effect = lower value 1 | S. cerevisiae deletion strains, locus YMR263W, strain SAP30, stronger effect = lower value 0.99 | S. cerevisiae deletion strains, locus YMR307W, strain GAS1, stronger effect = lower value 1.03 | S. cerevisiae deletion strains, locus YNL067W, strain RPL9B, stronger effect = lower value 0.965 | S. cerevisiae deletion strains, locus YNL071W, strain lat1, stronger effect = lower value 1 | S. cerevisiae deletion strains, locus YNL153C, strain GIM3, stronger effect = lower value 0.972 | S. cerevisiae deletion strains, locus YNL183C, strain NPR1, stronger effect = lower value 0.984 | S. cerevisiae deletion strains, locus YNL209W, strain ssb2, stronger effect = lower value 0.997 | S. cerevisiae deletion strains, locus YNL233W, strain BNI4, stronger effect = lower value 0.996 | S. cerevisiae deletion strains, locus YNL248C, strain rpa49, stronger effect = lower value 0.99 | S. cerevisiae deletion strains, locus YNL250W, strain rad50, stronger effect = lower value 0.979 | S. cerevisiae deletion strains, locus YNL271C, strain bni1, stronger effect = lower value 0.984 | S. cerevisiae deletion strains, locus YNL298W, strain CLA4, stronger effect = lower value 0.991 | S. cerevisiae deletion strains, locus YNL307C, strain MCK1, stronger effect = lower value 0.984 | S. cerevisiae deletion strains, locus YNL322C, strain KRE1 (second series), stronger effect = lower value 1 | S. cerevisiae deletion strains, locus YNL322C, strain KRE1, stronger effect = lower value 0.993 | S. cerevisiae deletion strains, locus YNR049C, strain mso1, stronger effect = lower value 1 | S. cerevisiae deletion strains, locus YNR052C, strain pop2, stronger effect = lower value 0.989 | S. cerevisiae deletion strains, locus YOL006C, strain TOP1, stronger effect = lower value 0.938 | S. cerevisiae deletion strains, locus YOL012C, strain htz1 1.04 | S. cerevisiae deletion strains, locus YOL147C, strain pex11, stronger effect = lower value 0.994 | S. cerevisiae deletion strains, locus YOR001W, strain rrp6, stronger effect = lower value 1.01 | S. cerevisiae deletion strains, locus YOR061W, strain CKA2, stronger effect = lower value 0.974 | S. cerevisiae deletion strains, locus YOR069W, strain VPS5, stronger effect = lower value 0.997 | S. cerevisiae deletion strains, locus YOR070C, strain gyp1, stronger effect = lower value 1 | S. cerevisiae deletion strains, locus YOR080W, strain dia2, stronger effect = lower value 0.993 | S. cerevisiae deletion strains, locus YOR083W, strain WHI5, stronger effect = lower value 1 | S. cerevisiae deletion strains, locus YOR106W, strain vam3, stronger effect = lower value 1 | S. cerevisiae deletion strains, locus YOR136W, strain idh2, stronger effect = lower value 0.984 | S. cerevisiae deletion strains, locus YOR144C, strain elg1, stronger effect = lower value 0.987 | S. cerevisiae deletion strains, locus YOR184W, strain ser1, stronger effect = lower value 0.996 | S. cerevisiae deletion strains, locus YOR231W, strain MKK1, stronger effect = lower value 0.995 | S. cerevisiae deletion strains, locus YOR265W, strain rbl2, stronger effect = lower value 1 | S. cerevisiae deletion strains, locus YOR270C, strain vph1, stronger effect = lower value 1 | S. cerevisiae deletion strains, locus YOR290C, strain snf2, stronger effect = lower value 0.996 | S. cerevisiae deletion strains, locus YOR316C, strain cot1, stronger effect = lower value 0.979 | S. cerevisiae deletion strains, locus YPL051W, strain arl3, stronger effect = lower value 1.01 | S. cerevisiae deletion strains, locus YPL055C, strain LGE1, stronger effect = lower value 0.966 | S. cerevisiae deletion strains, locus YPL078C, strain atp4, stronger effect = lower value 1 | S. cerevisiae deletion strains, locus YPL106C, strain sse1, stronger effect = lower value 1 | S. cerevisiae deletion strains, locus YPL240C, strain hsp82, stronger effect = lower value 0.995 | S. cerevisiae deletion strains, locus YPL256C, strain CLN2, stronger effect = lower value 0.961 | S. cerevisiae deletion strains, locus YPR119W, strain clb2, stronger effect = lower value 0.993 | S. cerevisiae deletion strains, locus YPR141C, strain kar3, stronger effect = lower value 0.929 | S. cerevisiae deletion strains, locus YPR163C, strain tif3, stronger effect = lower value 0.991 | S. cerevisiae deletion strains, locus YPR167C, strain met16, stronger effect = lower value 0.985 | S. cerevisiae deletion strains, strain wtn01, stronger effect = lower value 0.993 | S. cerevisiae strains, strain wild type, stronger effect = lower value 0.994
